# Bioassay records: PubChem, National Center for Advancing Translational Sciences (NCATS)
# Hits are enriched below; roughly 21% of the tested compounds scored in any of these assays.
# Pf growth 48h: inhibits P. falciparum growth in the first generation, 48 h; 310,000 compounds, 5.9% hits; P. falciparum luciferase growth in erythrocytes, 48 h; AID 504832; Potency, µM (highest dose often 28.7 µM), for the others: top-dose activity change, negative = inhibition, usual class: inhibitors; also: potency is read from the fitted curve at half-maximal effect; % is scaled to controls: 0 for no effect and ±100 for the full control effect
#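 Luciferase-expressing P. falciparum in infected erythrocytes (2% hematocrit, 0.1% parasitemia final) in RPMI 1640/0.5% Albumax were exposed to compound for 48 hours at 37 C, 5% CO2; growth read as luminescence.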
# Cycloheximide cs: affects cycloheximide protein synthesis inhibition readout, counter-screen; 300,000 compounds, 12% hits; max response, %; cell reporter, cycloheximide protein synthesis inhibition counterscreen; AID 2314; in the data active = max response mostly above about 13%, no sharp cut-off; inactive = mostly below about 14%; also: read at 38.3 µM for the half of the compounds with a filed dose; 0% is about no effect
# Shiga inhibitor: Shiga toxin inhibition; Vero cells, Shiga toxin protein synthesis inhibition reporter; inhibition, % at 38.7 µM; 290,000 compounds, 9.2% hits; AID 2315; in the data active = inhibition mostly above about 28%, no sharp cut-off; inactive = mostly below about 43%; also: 0% is about no effect
# Pf growth 96h: inhibits malaria parasite growth, 96 h; P. falciparum luciferase reporter growth, 96 h; AID 504834; 320,000 compounds, 6.9% hits; Potency, µM (titrated, usually from 28.7 µM), for the others: top-dose activity change, negative = inhibition, usual class: inhibitors; also: potency is read from the fitted curve at half-maximal effect; % is scaled to controls: 0 for no effect and ±100 for the full control effect
#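 Erythrocytes infected with luciferase-expressing P. falciparum were dispensed at 2% hematocrit and 0.05% parasitemia (final), then incubated with compounds 96 hours at 37 C in 5% CO2. Luminescence after detection reagent addition reported growth.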
# Sm TGR inh: inhibitors of Schistosoma mansoni thioredoxin glutathione reductase; purified TGR, DTNB reduction, TNB absorbance 405 nm; Potency, µM (doses to about 114 µM), inactives show at the top dose activity change, negative = inhibition, hits mostly inhibitors; 360,000 compounds, 3% hits; AID 485364; also: potency is read from the fitted curve at half-maximal effect; % is scaled to controls: 0 for no effect and ±100 for the full control effect; nearly all actives have a fitted effect of over 60% in size
#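 First, TGR (20 nM dispensed) and NADPH were mixed with compound. Second, a 15 min room-temperature incubation followed. Third, further NADPH and then DTNB were added to start the reaction. Finally, TNB absorbance was monitored kinetically.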
# NS1 inh: influenza NS1 inhibition; Potency, µM (top dose mostly 46.1 µM), for the others: at the highest dose activity, positive = more growth; 270,000 compounds, 0.4% hits; AID 2326; calls by dose curve; also: potency is read from the fitted curve at half-maximal effect; actives are rising curves; nearly all actives have a fitted effect of over 50% in size
#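 Recovery from NS1-induced slow growth read by OD600 in budding yeast switched to galactose assay medium (pH 6.0, -URA) at 1:100 dilution. Compound 23 nl per well; the matching strain lacking NS1 serves as control.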
# Active calls of the source: *; i = inactive; ? = inconclusive; · = not tested or not shown; [ ] = another dose, or the depositor's remark. Unless noted, calls follow the shape of the dose curve; as a rule, active = well fitted curve in the direction sought with a large enough effect; inconclusive = small, poorly fitted or top-dose-only effect, or another doubt; inactive = no such curve, though single readings can be large; an effect the other way counts as inactive or inconclusive.
SMILES,Pf growth 48h,Cycloheximide cs,Shiga inhibitor,Pf growth 96h,Sm TGR inh,NS1 inh
CCOC(=O)CSc1nc2sc3c(c2c(=O)n1-c1ccccc1)CCN(C(C)C)C3,0%[0.00184 µM],-8,-12,0.83µM*,?,-2%
O=C(Oc1ccc(/C=N/Nc2ccccc2)cc1)c1ccccc1,?,22*,75*,-58%,-16%,-64%
O=C(N/N=C/c1ccccc1O)C1SCCCS1,?,26*,40,?,1%,·
Cc1cc(C)c2nc(N3CCCN(C(=O)c4ccco4)CC3)c(C#N)cc2c1,0%,6,15,?,2µM*,6%
COc1cccc(Cn2cc(C(=O)NCCN(C)C)nn2)c1,?,-1,1,-2%,7%,-4%
Nc1nnc(N2CCCCC2)s1,?,-4,10,-13%,7%,-5%
O=C(C[N+]1(CC#Cc2ccccc2)CCCCC1)c1ccc(Cl)cc1,?,0,-2,-22%,-33%,·
COc1ccc(C(=O)O)cc1S(=O)(=O)NCCN(C)C,6%,-3,-3,26%,7%,0%
Cc1cccc(C(=O)OCC(=O)N2CCCCCC2)c1,139%,·,·,37%,-17%,·
COc1ccc(OC)c(C2=C/C(=C/c3ccccn3)C(=O)O2)c1,?,-1,-9,5.2µM*,-6%,·
COc1cccc(C(=O)NCCC2=CCCCC2)c1,·,30*,74*,275%,-1%,-78%
CCCS(=O)(=O)N1CCCC(C(=O)NCCN(CC)c2ccccc2)C1 (stereo unspecified),?,-5,17,13µM*,-4%,2%
COc1cc2c(cc1OC)C(c1ccccc1)N(C(=O)CCl)CC2 (stereo unspecified),?,-1,-21,?,4µM*,-4%
COc1ccc(/C=C\c2nc(=O)c3ccccc3o2)cc1,?,60*,135*,-27%,-3%,·
Cn1cc([C@@H]2C[C@H]3CN(Cc4cccc(Cl)c4)C(=O)[C@]34CCCN24)c2ccccc21,12µM*,0,-6,?,-20%,7%
COc1ccc(CCNC(=O)C2CCN(C(=O)c3ccc(F)cc3)CC2)cc1OC,-12%,1,19,145%,1%,1%
CCOc1ccc(NC(=S)c2ccc3ccccc3n2)cc1,46%,24*,38*,14%,-9%,-5%
O=C1CC(c2ccc(OCCCCCOc3ccc(C4CC(=O)NC4=O)cc3)cc2)C(=O)N1 (stereo unspecified),?,-2,-21,?,-14%,-3%
COc1ccc(NC(=O)CN(C)C(=O)c2cn(-c3ccccc3)nc2-c2ccc(F)cc2)cc1,12µM*,·,·,?,-10%,·
O=C(/C=C/c1c(F)cccc1Cl)Nc1cccnc1,6%,39*,·,?,2%,-79%
COc1cccc(C(=O)N2CCC(N3CCN(Cc4ccc(F)cc4)C(=O)C3=O)CC2)c1,·,·,·,·,12%,·
CCN(CC)CC(=O)Nc1ccc2c(c1)Nc1ccccc1CC2,?,21*,33*,-62%,0%,-10%
COc1ccc(S(=O)(=O)N(CC(=O)NCCSc2ccccc2)c2ccc(C)cc2)cc1,·,·,·,·,0%,·
Cc1ccc(C)c(S(=O)(=O)N2CCN(C(=O)c3ccc(N4CCCC4)c([N+](=O)[O-])c3)CC2)c1,?,1,-12,?,-10%,12%
NS(=O)(=O)c1ccc(NC(=O)COC(=O)COc2ccc(Cl)cc2)cc1,19%,-2,-4,-21%,-21%,6%
SMILES,Pf growth 48h,Cycloheximide cs,Shiga inhibitor,Pf growth 96h,Sm TGR inh,NS1 inh
CCOC(=O)c1ccc(-c2ccc(/C=N/NC(=O)CN(c3ccccc3Cl)S(C)(=O)=O)o2)cc1,-66%,14*,5,?,-1%,-31%
O=C(NNC(=O)c1ccccc1O)c1ccc(S(=O)(=O)Nc2ccccc2)cc1,?,·,·,?,-3%,·
Cn1cccc1/C=N\NC(=O)c1cncc(Br)c1,-5%,1,17,2%,-1%,-3%
O=C(O)CCC/C=C\C[C@@H]1[C@@H](CC[C@@H](O)CCc2ccccc2)[C@H](O)C[C@@H]1O,·,-3,-18,·,·,·
O=C1CC(SC2=NCCS2)C(=O)N1c1ccc(Br)cc1 (stereo unspecified),4%,-5,-2,7%,56µM*,4%
Cc1cc(S(=O)(=O)NCCCN2CCOCC2)ccc1Br,-15%,·,·,-27%,-1%,·
Cc1ccc(C(=O)COC(=O)C2CCC2)cc1,20%,36*,48*,20%,11%,0%
Cc1ccc2nc(CCc3nc4ccc(C)cc4o3)oc2c1,-5%,5,16,·,1%,-5%
COCCNC(=O)C(c1cccs1)N(C(=O)Cn1nnc2ccccc21)c1ccc(OC)cc1 (stereo unspecified),-14%,-3,12,28%,5%,6%
Cc1nc(C(=O)NC2CCOCC2)sc1C1(C)CC(c2cccc([N+](=O)[O-])c2)=NO1 (stereo unspecified),-4%,0,-6,9%,3%,-5%
COCCNc1ncnc2onc(-c3ccc(F)cc3)c12,·,·,·,·,5%,·
Cc1cccc(COCC(Cc2ccccc2)N2CCN(C(=O)c3ccc(C(F)(F)F)cc3)CCC2=O)c1 (stereo unspecified),?,-1,12,?,-17%,20%
CN(C)C(=O)Oc1ccc(-c2cn3cc(Cl)ccc3n2)cc1,170%,50*,55*,251%,0%,-9%
N#CC(C#N)=Cc1ccccc1OCc1ccccc1,?,43*,23,-8%,3.2µM*,-51%
COc1ccc(NC(=O)CN(C)C(=O)c2ccccc2CCc2ccccc2)cc1,?,·,·,-6%,-3%,·
CC(=O)Nc1ccc(S(=O)(=O)NCCN2CCNC2=O)cc1Cl,?,-5,4,7.4µM*,-7%,2%
O=C(O)c1ccc(/C=N/Nc2ncc(Cl)cc2Cl)cc1,45%,21,65*,48%,-2%,-4%
Cc1cc(NC(=O)CSc2nnc(Cc3ccccc3)n2C)no1,-11%,-3,-5,i,4%,0%
COc1ccc(Br)cc1CNC(=O)c1ccc(-n2c(C)cc3c2CCC(C)C3)cc1 (stereo unspecified),·,·,·,·,-25%,·
O=[N+]([O-])c1ccc(OCn2cncn2)cc1,-6%,·,·,71%,-2%,·
COc1ccccc1S(=O)(=O)Cc1ccc(C(=O)N2CCN(c3ccccc3)CC2)o1,?,-1,-11,7%,0%,-46%
CCCN(CC1CCCO1)C(=O)c1cc(COc2cccc(OC)c2)on1 (stereo unspecified),?,14*,26,123%,0%,-22%
